# Measured values taken from PubChem BioAssay.
# Activity calls are given as the source filed them.
# Key:
# [1] = molecular target: Albumin (Bos taurus) (UniProt P02769); assay: bovine serum albumin binders on microarray, profiling panel, artefact control for SMM control protein annotation, biochemical, small-molecule microarray, Alexa647 label, 635/667 nm fluorescence (AID 1118); details: BSA-A647 binding, fluorescence 635 nm, higher = more signal;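 note: score merges 667 nm emission intensity and signal-to-noise per printed compound spot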
# Albumin (Bos taurus), sequence (P02769 whole entry, looked up): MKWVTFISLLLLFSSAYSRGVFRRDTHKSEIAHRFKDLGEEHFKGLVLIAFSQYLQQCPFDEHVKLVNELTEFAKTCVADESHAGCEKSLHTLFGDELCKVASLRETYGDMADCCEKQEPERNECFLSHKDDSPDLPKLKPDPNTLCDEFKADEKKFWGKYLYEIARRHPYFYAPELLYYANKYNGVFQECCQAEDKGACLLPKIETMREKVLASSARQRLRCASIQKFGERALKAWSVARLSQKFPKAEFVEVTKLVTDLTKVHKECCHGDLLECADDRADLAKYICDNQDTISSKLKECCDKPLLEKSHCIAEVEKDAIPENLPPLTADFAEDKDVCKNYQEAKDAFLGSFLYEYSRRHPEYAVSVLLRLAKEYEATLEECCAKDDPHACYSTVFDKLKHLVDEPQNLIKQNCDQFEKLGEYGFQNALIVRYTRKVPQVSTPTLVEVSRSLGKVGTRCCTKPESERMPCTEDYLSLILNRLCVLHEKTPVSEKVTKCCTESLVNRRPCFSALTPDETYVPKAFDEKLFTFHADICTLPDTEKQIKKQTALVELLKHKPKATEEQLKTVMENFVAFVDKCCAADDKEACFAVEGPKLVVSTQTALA
# [2] = small-molecule microarray binders of probe aXIP, primary screen, biochemical, NeuroSMM set, 635/667 nm fluorescence (AID 1119); details: higher = more signal, called active from +8 up or from −8 down;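 note: probe is the protein aXip251-270 applied at 1 µg/mL to compound-printed slides; binding of probe to printed compounds measured as 667 nm fluorescence plus signal to noise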
# [3] = small-molecule binders of probe aNOTCH3, primary screen, biochemical, small-molecule microarray, 635/667 nm fluorescence (AID 1120); details: higher = more signal;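 note: probe is a biotin-tagged antibody raised against NOTCH3 rather than NOTCH3 protein; score merges spot fluorescence near 667 nm with spot signal to noise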
# [4] = small-molecule binders of probe aNOTCH2, primary screen, biochemical, small-molecule microarray, 635/667 nm fluorescence (AID 1121); details: higher = more signal;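 note: score merges feature fluorescence read at 667 nm with its signal to noise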
# [5] = molecular target: Carbonic anhydrase 2 (Homo sapiens) (UniProt P00918); assay: CAII small-molecule binders, profiling panel, biochemical, small-molecule microarray, Alexa647-labelled CAII (AID 1122); details: CAII-A647 binding fluorescence, higher = more signal
# [6] = COS7 lysate on small-molecule microarray, probe aHis, 635 nm (AID 1123); details: COS7 cell lysate, fluorescence, higher = more signal;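 note: z-score combines 667nm fluorescence intensity with signal-to-noise per printed compound spot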
# [7] = compound binding in COS7 lysate, probe aLAP1, primary screen, cell lysate, small-molecule microarray (AID 1124); details: probe aLAP1, fluorescence, higher = more signal;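 note: lysate comes from COS7 cells expressing LAP1 and is applied at 0.3 µg/mL; score merges spot fluorescence near 667 nm with signal-to-noise over triplicate slides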
# [8] = system: Sam68 (KHDRBS1); assay: Sam68 small-molecule binders, primary screen, biochemical, small-molecule microarray, 635 nm fluorescence (AID 1125); details: small-molecule microarray binding, higher = more signal;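 note: score merges 667 nm channel intensity with signal to noise over triplicate slides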
# [9] = system: Chordin-like protein 2 (CHRDL2); assay: CHRDL2 small-molecule binders, primary screen, biochemical, small-molecule microarray, 635 nm fluorescence (AID 1126); details: small-molecule microarray binding, fluorescence 635 nm; higher = more signal;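 note: printed compound slides probed with Chrdl2 protein at 4 µg/mL for 1 h at 4 C; score merges 667 nm emission intensity with signal to noise over three replicate slides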
# [10] = molecular target: Concanavalin-A (Canavalia ensiformis) (UniProt P02866); assay: ConA small-molecule binders, primary screen, artefact control for SMM control protein annotation, biochemical, small-molecule microarray, Alexa647 label, 635 nm (AID 1127); details: ConA-A647 binding fluorescence, higher = more signal;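 note: z combines 667 nm emission intensity with signal-to-noise across three replicate slides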
# Concanavalin-A (Canavalia ensiformis), sequence (P02866 whole entry, looked up): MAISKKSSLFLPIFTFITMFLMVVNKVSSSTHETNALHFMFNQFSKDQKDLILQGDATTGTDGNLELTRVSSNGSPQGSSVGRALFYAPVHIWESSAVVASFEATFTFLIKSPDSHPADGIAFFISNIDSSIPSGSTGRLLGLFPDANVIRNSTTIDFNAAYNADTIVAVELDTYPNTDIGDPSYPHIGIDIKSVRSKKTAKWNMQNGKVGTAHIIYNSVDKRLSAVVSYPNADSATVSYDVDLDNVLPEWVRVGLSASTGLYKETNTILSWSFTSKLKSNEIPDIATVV
# [11] = anti-His antibody binders, primary screen, artefact control for SMM control protein annotation, biochemical, small-molecule microarray, 635 nm fluorescence (AID 1128); details: anti-His Alexa647 antibody binding, higher = more signal;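 note: score merges feature fluorescence with signal-to-noise for each printed compound spot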
# [12] = system: Human papillomavirus type 1a E7 protein (residues 1-88); assay: HPV1a E7 small-molecule binders, primary screen, biochemical, small-molecule microarray, residues 1-88, 635 nm (AID 1129); details: small-molecule microarray binding, fluorescence 635 nm; higher = more signal
# [13] = molecular target: Focal adhesion kinase 1 (Homo sapiens) (UniProt Q05397); assay: small-molecule microarray binders of FAK, primary screen, biochemical, 635/667 nm fluorescence, BSA, DTT (AID 1130); details: PTK2 binding, 635 nm fluorescence, higher = more signal;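 note: composite of spot emission at 667 nm and signal to noise over triplicate slides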
# Focal adhesion kinase 1 (Homo sapiens), sequence (Q05397 whole entry, looked up): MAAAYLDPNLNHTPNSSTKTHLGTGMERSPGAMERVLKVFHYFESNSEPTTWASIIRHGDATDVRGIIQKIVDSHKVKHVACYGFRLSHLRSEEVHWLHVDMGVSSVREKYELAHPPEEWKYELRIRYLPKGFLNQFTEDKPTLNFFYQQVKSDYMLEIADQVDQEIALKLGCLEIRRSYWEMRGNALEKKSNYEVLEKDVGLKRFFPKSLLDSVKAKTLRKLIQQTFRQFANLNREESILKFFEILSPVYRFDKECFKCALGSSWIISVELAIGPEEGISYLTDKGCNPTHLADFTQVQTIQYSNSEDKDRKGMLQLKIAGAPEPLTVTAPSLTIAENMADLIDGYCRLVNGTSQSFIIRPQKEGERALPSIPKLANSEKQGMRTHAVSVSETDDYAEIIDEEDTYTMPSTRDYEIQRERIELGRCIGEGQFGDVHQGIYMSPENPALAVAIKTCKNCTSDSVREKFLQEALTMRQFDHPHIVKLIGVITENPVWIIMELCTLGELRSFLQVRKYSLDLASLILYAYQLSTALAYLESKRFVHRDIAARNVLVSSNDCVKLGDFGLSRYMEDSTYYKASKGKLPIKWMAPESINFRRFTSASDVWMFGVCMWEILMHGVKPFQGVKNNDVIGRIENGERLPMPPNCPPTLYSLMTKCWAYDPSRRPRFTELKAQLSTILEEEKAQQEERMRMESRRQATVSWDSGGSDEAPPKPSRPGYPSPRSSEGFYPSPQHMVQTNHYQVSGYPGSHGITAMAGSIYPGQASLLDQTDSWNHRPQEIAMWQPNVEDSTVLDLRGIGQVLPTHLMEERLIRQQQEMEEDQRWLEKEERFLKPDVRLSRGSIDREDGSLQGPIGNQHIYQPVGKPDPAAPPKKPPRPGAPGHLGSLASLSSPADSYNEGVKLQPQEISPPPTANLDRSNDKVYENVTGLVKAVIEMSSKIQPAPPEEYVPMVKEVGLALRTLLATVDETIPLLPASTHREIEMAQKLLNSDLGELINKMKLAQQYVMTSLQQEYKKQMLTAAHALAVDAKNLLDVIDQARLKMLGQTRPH
# [14] = system: Fibrinogen (Alexa647-labelled); assay: fibrinogen binders on compound microarrays, profiling panel, artefact control for SMM control-protein annotation, biochemical, small-molecule microarray, 635/667 nm fluorescence (AID 1131); details: fibrinogen-A647 binding fluorescence, higher = more signal;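 note: z-score merges 667 nm fluorescence with per-spot signal-to-noise over triplicate slides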
# [15] = molecular target: Follistatin (Homo sapiens) (UniProt P19883); assay: follistatin binders on small-molecule microarrays, primary screen, biochemical, small-molecule microarray, 635/667 nm fluorescence (AID 1132); details: FST binding, 635 nm fluorescence, higher = more signal
# Follistatin (Homo sapiens), sequence (P19883 whole entry, looked up): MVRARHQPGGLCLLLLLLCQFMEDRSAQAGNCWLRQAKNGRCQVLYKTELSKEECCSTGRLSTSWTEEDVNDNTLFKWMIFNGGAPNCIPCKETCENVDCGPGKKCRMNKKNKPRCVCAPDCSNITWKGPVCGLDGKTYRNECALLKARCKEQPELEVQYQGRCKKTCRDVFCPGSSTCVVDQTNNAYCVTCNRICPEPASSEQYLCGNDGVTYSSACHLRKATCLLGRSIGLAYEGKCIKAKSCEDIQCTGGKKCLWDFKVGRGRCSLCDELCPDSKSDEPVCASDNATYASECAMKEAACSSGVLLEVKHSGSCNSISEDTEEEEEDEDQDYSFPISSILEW
# [16] = molecular target: Fibroblast growth factor 2 (Homo sapiens) (UniProt P09038); assay: FGF2 binders on small-molecule microarrays, primary screen, biochemical, small-molecule microarray, 635/667 nm fluorescence (AID 1133); details: small-molecule microarray binding, FGF2, fluorescence 635/667; higher = more signal
# Fibroblast growth factor 2 (Homo sapiens), sequence (P09038 whole entry, looked up): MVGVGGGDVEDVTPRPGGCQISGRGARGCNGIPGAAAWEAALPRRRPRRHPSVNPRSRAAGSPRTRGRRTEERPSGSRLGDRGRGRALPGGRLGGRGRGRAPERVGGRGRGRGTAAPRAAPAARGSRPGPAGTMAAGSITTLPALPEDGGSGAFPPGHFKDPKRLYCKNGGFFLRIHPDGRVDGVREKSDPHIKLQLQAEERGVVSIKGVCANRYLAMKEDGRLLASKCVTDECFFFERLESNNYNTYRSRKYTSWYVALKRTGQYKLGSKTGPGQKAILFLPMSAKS
# [17] = mitochondrial membrane potential change in A549 cells, profiling panel, cell-based, JC-1 fluorescence, basal, 24 h, 100 nL (AID 1138); details: higher = more signal;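 note: A549 lung adenocarcinoma cells under basal conditions with no added stimulus; test concentration not given here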
# [18] = system: Lefty1; assay: Lefty1 binders on small-molecule microarrays, primary screen, biochemical, small-molecule microarray, 635/667 nm fluorescence (AID 1139); details: small-molecule microarray binding, fluorescence 635/667; higher = more signal
# [19] = system: wheat germ agglutinin (Triticum aestivum), Alexa647-labelled; assay: wheat germ agglutinin binders on compound microarrays, profiling panel, artefact control for SMM control-protein annotation, biochemical, small-molecule microarray, 635/667 nm fluorescence (AID 1140); details: WGA-A647 binding, 635 nm fluorescence, higher = more signal;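 note: score merges 667 nm feature emission with signal to noise over triplicate slides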
# [20] = molecular target: Luciferin 4-monooxygenase (Photinus pyralis) (UniProt P08659); assay: firefly luciferase enzyme inhibitors, primary screen, biochemical, luminescence, purified enzyme, 2006 set (AID 1141); details: SteadyGlo luminescence, 30 min, higher = more signal, called active from +8 up or from −8 down;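 note: cell-free assay with purified firefly luciferase at 100 ng per well in PBS; test concentration not given here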
# Luciferin 4-monooxygenase (Photinus pyralis), sequence (P08659 whole entry, looked up): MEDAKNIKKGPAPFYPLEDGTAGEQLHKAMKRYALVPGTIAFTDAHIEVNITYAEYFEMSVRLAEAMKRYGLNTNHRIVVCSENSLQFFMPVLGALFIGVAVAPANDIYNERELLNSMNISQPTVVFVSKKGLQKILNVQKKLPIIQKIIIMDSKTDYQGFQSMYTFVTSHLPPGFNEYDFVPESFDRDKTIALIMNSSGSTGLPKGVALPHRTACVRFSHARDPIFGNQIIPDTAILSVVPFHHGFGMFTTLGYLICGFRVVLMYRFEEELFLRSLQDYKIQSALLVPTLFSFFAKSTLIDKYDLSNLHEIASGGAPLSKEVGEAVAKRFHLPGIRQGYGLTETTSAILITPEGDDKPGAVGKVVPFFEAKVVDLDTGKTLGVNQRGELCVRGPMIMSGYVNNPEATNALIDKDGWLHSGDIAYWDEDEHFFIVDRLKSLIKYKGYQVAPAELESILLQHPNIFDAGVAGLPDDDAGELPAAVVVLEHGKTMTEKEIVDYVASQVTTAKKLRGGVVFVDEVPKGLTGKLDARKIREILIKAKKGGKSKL
Structure (SMILES),composite z-score [1],composite Z-score [2],composite z-score [3],composite z-score [4],composite z-score [5],composite z-score [6],composite z-score [7],composite z-score [8],composite z-score [9],composite z-score [10],composite z-score [11],composite z-score [12],composite z-score [13],composite z-score [14],composite z-score [15],composite z-score [16],z-score [17],composite z-score [18],composite z-score [19],z-score [20]
COc1cc(Cc2cc3c(c(-c4ccccc4)n2)[Si](C(C)C)(C(C)C)OC3)cc(OC)c1OC,-1.25,0.23 (inactive),-0.0682,-0.0028,0.153,-0.317,-0.27,-1.26,0.296,-0.264,-0.753,-1.33,-0.517,0.107,0.0972,0.542,0.489,-0.194,0.712,-0.111 (inactive)
CC(C)(C)OC(=O)CC[C@@]1(C(=O)N2CCOCC2)N=C(c2ccc(OCCCO)cc2)O[C@@H]1c1ccccc1CN=[N+]=[N-],0.966,1.31 (inactive),0.144,0.23,0.829,3.77,0.86,1.29,-0.406,1.09,3.27,1.26,0.855,0.949,1.4,1.76,0.193,-0.271,0.898,-1.2 (inactive)
OCCCc1cc[n+](Cc2cc3c(cc2Br)OCO3)cc1,0.038,-0.0354 (inactive),0.0785,-0.112,-0.213,-0.608,0.324,-0.724,-0.418,-1.9,-0.874,-1.86,-0.719,-1.64,-0.528,-0.333,-0.0611,-0.903,-0.77,-0.903 (inactive)
COc1ccc(C(=O)Nc2ccc(CN3C(=O)[C@]4(O[C@H](CC(=O)N(CCO)Cc5ccccc5)[C@@H]([Si](C)(C)c5ccc(OC)cc5)[C@@H]4C)c4ccccc43)cc2)cc1,-0.622,-0.21 (inactive),-0.0288,-0.193,0.541,1.58,1.62,1.35,1.18,0.905,0.122,1.14,0.677,0.375,1.25,1.31,-0.474,1.32,0.162,0.505 (inactive)
CC(C)C[C@@H]1NC(=O)[C@@H]2C[C@H](C(=O)NCCCCCNC(=O)CS)[C@H](c3ccc(O)cc3)N2C1=O,-0.0368,-0.442 (inactive),-0.101,-0.104,0.36,2.1,-0.646,0.92,0.652,0.374,2.52,-0.0315,0.322,0.0178,0.815,1.24,-0.976,0.627,0.263,0.448 (inactive)
Cc1ccc(S[C@]2(C(=O)NCc3ccccc3)CC(=O)N(Cc3ccccc3C(F)(F)F)[C@@H]2c2ccc(CO)cc2I)cc1,0.269,-0.915 (inactive),-0.242,-0.0417,0.815,1.2,1.04,-0.0245,-0.175,-0.546,1.53,-0.645,0.258,-0.201,0.0443,-0.402,1.28,-1.25,0.0776,-0.913 (inactive)
C=C1C(=O)C=C2CN(C(=O)c3ccccc3)[C@@](Cc3ccc(F)cc3)(C(=O)OC)[C@@H]12,1.03,0.114 (inactive),0.693,0.009,0.5,2.76,0.942,1.34,-0.775,1.14,1,1.18,0.69,1.03,1.25,-0.234,-3.17,-0.384,0.872,-25.6 (active)
C=CCNC(=O)[C@H]1[C@@H]2C(=O)O[C@@H](c3ccccc3)[C@@H](c3ccccc3)N2[C@@H](c2ccc(OCCO)cc2)[C@]12C(=O)N(C(=O)OCCOC)c1ccc(C#CCNC(N)=O)cc12,0.452,-0.0518 (inactive),0.0927,-0.0132,0.396,1.73,0.812,1.22,0.742,1.11,1.9,1.15,0.621,0.811,1.37,1.71,-0.0216,0.707,0.929,-0.0331 (inactive)
CC[C@@H](O[Si](C#C[Si](C(C)C)(C(C)C)C(C)C)(C(C)C)C(C)C)c1cn([C@H](C)c2ccccc2)nn1,-0.605,0.515 (inactive),-0.016,-0.171,0.0757,0.365,0.369,0.71,0.26,0.364,0.176,0.57,0.0506,-0.0116,0.548,0.335,-0.213,0.573,0.094,-0.268 (inactive)
CC[C@@H]1C=C(C(=O)O)[C@H](c2cccc(Cl)c2)N1S(=O)(=O)c1ccc(C)cc1,0.951,-0.147 (inactive),-0.0581,0.0274,0.824,2.46,0.501,1.09,-0.682,0.471,1.47,1.14,0.887,-0.611,-0.126,-0.686,0.435,-0.908,0.226,0.556 (inactive)
CC(=O)NCCCC[C@@H]1NC(=O)[C@H]2C[C@@H](C(=O)NCCCCCN)[C@@H](c3ccc(O)cc3)N2C1=O,0.675,0.0898 (inactive),-0.0677,-0.0706,0.413,1.1,-0.15,1.21,0.851,0.966,2.49,1.21,0.948,0.653,1.12,1.13,-0.109,0.944,0.773,0.148 (inactive)
